FBPA Giardia inh: Giardia lamblia aldolase inhibition. purified Giardia FBPA. Potency, µM (top dose mostly 59.6 µM), most hits filed as inhibitors. A8B2U2. hit rate 0.71% among 290,000; further: nearly all actives have a fitted effect of over 55% in size
Target sequence (A8B2U2 whole entry, looked up): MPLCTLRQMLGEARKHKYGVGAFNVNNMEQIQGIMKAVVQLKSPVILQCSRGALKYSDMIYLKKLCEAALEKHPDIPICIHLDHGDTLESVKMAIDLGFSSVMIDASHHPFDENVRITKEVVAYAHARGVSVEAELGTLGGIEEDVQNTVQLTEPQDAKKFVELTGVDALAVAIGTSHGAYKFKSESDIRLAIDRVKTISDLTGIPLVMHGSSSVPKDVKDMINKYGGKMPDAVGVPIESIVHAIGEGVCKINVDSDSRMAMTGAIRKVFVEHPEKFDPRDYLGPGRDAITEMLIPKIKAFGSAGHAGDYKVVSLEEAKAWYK
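40 nM FBPA preincubated 10 min at RT with compound (up to 57.5 uM final), then substrate plus GAPDH/TPI/NAD/arsenate coupling and diaphorase/resazurin added. Fluorescence read after 20 min at RT, 525/598 nm.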
AmpC inh no detg: inhibitors of E. coli AmpC beta-lactamase without detergent; hit rate 0.52% among 330,000; P00811; AmpC nitrocefin hydrolysis, absorbance 480 nm, 0.0001% Triton; Potency, µM (series often up to 57.1 µM), usual class: inhibitors; further: nearly all actives have a fitted effect of over 20% in size
Target sequence (P00811 whole entry, looked up): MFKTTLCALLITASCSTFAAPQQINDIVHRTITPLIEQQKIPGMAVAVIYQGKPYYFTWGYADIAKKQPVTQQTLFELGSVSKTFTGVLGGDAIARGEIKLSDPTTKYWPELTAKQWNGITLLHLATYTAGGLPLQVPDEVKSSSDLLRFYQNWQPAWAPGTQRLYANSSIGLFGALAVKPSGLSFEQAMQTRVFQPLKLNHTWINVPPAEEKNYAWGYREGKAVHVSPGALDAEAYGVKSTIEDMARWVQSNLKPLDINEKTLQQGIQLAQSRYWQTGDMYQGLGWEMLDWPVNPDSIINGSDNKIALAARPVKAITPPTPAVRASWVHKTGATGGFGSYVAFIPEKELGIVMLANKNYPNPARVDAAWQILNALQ
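AmpC (5.3 nM in the dispensed reagent) in 20 mM phosphate pH 7.0 with 0.01% (detergent screen) or 0.0001% Triton X-100 was preincubated with compounds for 15 min at room temperature. Nitrocefin was then added from an 800 uM solution, and hydrolysis was followed at 480 nm.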
Sm TGR block: inhibitors of Schistosoma mansoni thioredoxin glutathione reductase | purified TGR, DTNB reduction, TNB absorbance 405 nm | Potency, µM (highest dose often 114 µM), usual class: inhibitors | hit rate 3% among 360,000; further: nearly all actives have a fitted effect of over 60% in size
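TGR 20 nM + NADPH 100 uM (dispensed conc.), cpd preinc 15 min RT; start with NADPH (500 uM addition) then DTNB (15 mM addition). Kinetic TNB absorbance, 405 nm filter. Four-parameter Hill fit across titration.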
AmpC detergent: AmpC beta-lactamase inhibition with detergent present. P00811. AmpC hydrolysis of nitrocefin, absorbance 480 nm, 0.01% Triton. Potency, µM (top dose mostly 114 µM), actives largely listed as inhibitors. hit rate 0.041% among 370,000; further: nearly all actives have a fitted effect of over 25% in size
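20 mM phosphate pH 7.0 + 0.01% (detergent screen) or 0.0001% Triton X-100; 5.3 nM AmpC reagent; cpd preinc 15 min RT; nitrocefin (800 uM stock) to start; A480 q20 s × 4 min; Activity was normalised to no-enzyme and no-compound control wells.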
Of the large screens only hits and unclear results are named; the others gave an inactive call; ! = not active in a repeat. Hits are enriched below; roughly 3.6% of the tested compounds scored in any of these assays. The call rests on the fitted dose curve; in most records, active means well fitted curve in the direction sought with a large enough effect; inconclusive means small, poorly fitted or top-dose-only effect, or another doubt; inactive means no such curve, though single readings can be large; an effect the other way counts as inactive or inconclusive.

Cc1ccccc1OCC(=O)N/N=C/c1ccc(N2CCOCC2)o1	Sm TGR block 7.94µM (no result: FBPA Giardia inh)
COc1ccc(N=C2SC(CC(=O)Nc3ccc(F)cc3)C(=O)N2Cc2ccco2)cc1 (configuration not stated)	Sm TGR block inconclusive, AmpC detergent inconclusive
COc1ccc(NC(=O)c2cccc3c2C(=O)c2ccc(-c4cnc(OC)nc4)cc2S3(=O)=O)cc1	none (no result: FBPA Giardia inh)
COc1ccc(-n2c(CN3CCC(C(N)=O)CC3)nc3ccc([N+](=O)[O-])cc3c2=O)c(OC)c1	Sm TGR block 45µM
OC[C@@H]1CC[C@@H](Cc2ccc(-c3ccccc3)cc2)O1	none (no result: FBPA Giardia inh, Sm TGR block, AmpC detergent)
COC(=O)c1ccccc1NC(=S)NC(=O)COc1ccccc1	Sm TGR block 22µM
COc1ccc(S(=O)(=O)NCCc2cn3ccsc3n2)cc1	none (no result: FBPA Giardia inh, AmpC inh no detg)
COc1ccccc1CCNC(=O)C(=O)NCC(c1cccs1)S(=O)(=O)c1ccccc1 (configuration not stated)	none (no result: FBPA Giardia inh, AmpC inh no detg)
N#CCc1ccc(Oc2ncccn2)cc1	none
COc1cc(/C=C\C(=O)Nc2cc(=O)n(C)c(=O)n2C)cc(OC)c1OC	none
Cc1oc(=O)c(NC(=O)c2ccccc2)cc1C(=O)c1ccccc1	Sm TGR block 22µM
O=C(CSc1ncn[nH]1)CSc1ncn[nH]1	FBPA Giardia inh inconclusive, Sm TGR block 39.8µM
O=C(NCc1ccco1)c1ccccc1Br	none
Cc1ccc(N2C(=O)C3C4C=CC(CNC(=S)Nc5ccc(F)cc5)(O4)C3C2=O)cc1 (configuration not stated)	Sm TGR block 3.2µM
COc1ccc(/C=C/C2=CC(C)(C)NC(=S)N2)cc1	AmpC inh no detg 8.91µM, Sm TGR block 2.51µM
CC(C)Cc1cc(C(=O)N2CCN(c3ccc(F)cc3)CC2)no1	AmpC inh no detg 0.32µM
O=C(O)c1cc(-c2ccco2)nc2ccc(Br)cc12	Sm TGR block 0.71µM
C[C@H](O)[C@@H]1C(=O)N2C(C(=O)O)=C(SCCN=CN)C[C@@H]12	none (no result: AmpC inh no detg, Sm TGR block, AmpC detergent)
COC(=O)C1(C(F)(F)F)N=C2Sc3ccccc3N2C(N2CCOCC2)=N1 (configuration not stated)	AmpC inh no detg 0.32µM
CCCCNc1cc(N2CCN(C3CCCCC3)CC2)c2noc3c2c1C(=O)c1ccccc1-3	none (no result: FBPA Giardia inh, AmpC inh no detg)
Cc1ccc(SCC(=O)NCc2ccco2)cc1	Sm TGR block inconclusive
CCOC(=O)C1(C)/C(=N/Nc2ccc(Cl)cc2)C(=O)C(=O)N1c1ccccc1 (configuration not stated)	Sm TGR block 50µM
O=C(OCn1ncc(Cl)c(Cl)c1=O)c1ccc(F)cc1	Sm TGR block 7.1µM
O=C(OCCN1CCCCC1)c1ccccc1Cl	AmpC detergent inconclusive
COc1ccc(C)cc1NC(=O)Cn1c(=O)nc(-c2ccccc2F)c2cc(Cl)ccc21	none (no result: FBPA Giardia inh, AmpC inh no detg)
CCC1C(=O)NCCN1Cc1nc(-c2ccc(C)s2)oc1C (configuration not stated)	Sm TGR block 40µM
Cc1oc2c(c1C(=O)Nc1ccc(OC(F)(F)F)cc1)C1=NCCN1C=N2	none (no result: FBPA Giardia inh, AmpC inh no detg)
CC(C)c1ccc(C(=O)CSc2ncn[nH]2)cc1	FBPA Giardia inh inconclusive
O=C(c1ccco1)N1CCN(C(=O)c2cc(-c3ccccn3)nc3ccc(Cl)cc23)CC1	Sm TGR block 7.9µM
CC[C@@H](c1ccccc1)n1c(=O)n2n(c1=O)[C@H]1[C@H](O)[C@H]3O[C@@H]3/C(=N/OC[C@@H](O)COCc3ccco3)[C@@H]1CC2	none (no result: AmpC inh no detg, Sm TGR block, AmpC detergent)
CC(C)Oc1ccc(C(=O)N2CCN(C(=O)c3ccco3)CC2)cc1	none (no result: FBPA Giardia inh)
O=C(c1nn2c(C(F)(F)F)cc(-c3ccco3)nc2c1Br)N1CCCc2ccccc21	Sm TGR block 35µM, AmpC detergent inconclusive
COc1ccc(NC(=O)CSc2nc(N)cc(N)n2)cc1S(=O)(=O)N1CCCCC1	none (no result: FBPA Giardia inh)
CCCCOC(=O)C1[C@H]2C(=O)N(c3ccccc3CC)C[C@]23C=C[C@H]1O3 (some centres not stated)	none
COc1ccc(NC(=O)C2CCC(C(C)(C)C)CC2)cc1S(=O)(=O)N1CCOCC1 (configuration not stated)	Sm TGR block 39.8µM (no result: FBPA Giardia inh)
Cc1cc(C)n(Cc2ccc(Cl)cc2Cl)c(=O)c1S(=O)(=O)c1ccccc1	AmpC inh no detg 0.16µM
Cc1ccc(-c2nc(CS(=O)(=O)CC(=O)N3CCN(C)CC3)c(C)o2)cc1	none (no result: FBPA Giardia inh)
O=C(c1ccco1)N1CCN(C2CC(=O)N(c3ccc(C(F)(F)F)cc3)C2=O)CC1 (configuration not stated)	Sm TGR block 50µM (no result: FBPA Giardia inh)
CC(=O)c1cccc(S(=O)(=O)N2CCCC(c3nc(-c4ccc(C)o4)no3)C2)c1 (configuration not stated)	Sm TGR block 50µM
Cn1cccc1CC(=O)N/N=C/c1ccc(C(C)(C)C)cc1	Sm TGR block inconclusive
O=C(N=C1SC2CS(=O)(=O)CC2N1c1ccc(Cl)c(Cl)c1)C1CCCO1 (configuration not stated)	none
CN(CC(=O)Nc1cccc(F)c1)C(=O)c1cc(-c2ccco2)nc2ccccc12	AmpC inh no detg 18µM, Sm TGR block 7.9µM (no result: FBPA Giardia inh)
CCOC(=O)c1c(/N=C/c2ccccc2O)sc2c1CCC2	none
CCOC(=O)C1CCCN(c2oc(-c3ccc(OC)cc3)nc2C#N)C1 (configuration not stated)	none
O=C(/C=C1\C(=O)Nc2ccccc21)/C=C1\C(=O)Nc2ccccc21	Sm TGR block 13µM
CC(C)C(C)NC(=O)CSc1nc2scc(-c3ccco3)c2c(=O)n1-c1ccccc1 (configuration not stated)	Sm TGR block 25.1µM
CCCCOc1ccc(C(=O)CCN2CCOCC2)cc1	Sm TGR block 2µM
CCCCn1c(N)c(N(CCOC)C(=O)CSCc2c(C)noc2C)c(=O)[nH]c1=O	Sm TGR block 79µM (no result: FBPA Giardia inh)
Cc1ccc2c(c1)sc[n+]2Cc1ccccc1	Sm TGR block 5.6µM
O=C(NCc1ccccc1F)C(=O)NCC1CCCN1S(=O)(=O)c1ccccc1 (configuration not stated)	AmpC inh no detg 35µM, AmpC detergent inconclusive (no result: FBPA Giardia inh)
Cc1ccccc1Nc1nc(N)nc(COC(=O)c2c(C)noc2C)n1	none (no result: FBPA Giardia inh, Sm TGR block, AmpC detergent)
COC(=O)c1ccc(Cl)cc1NC(=O)/C=C/c1ccc(C)o1	Sm TGR block 20µM
CCOC(=O)C1=C(C)NC(C)=C(C(=O)OCC)C1c1cn(-c2ccccc2)nc1-c1ccco1	none
CC(=O)NC(N(C#N)c1nc(Cl)nc(N(C)C)n1)C(Cl)(Cl)Cl (configuration not stated)	Sm TGR block 39.8µM
C=CCN1CC[C@]23c4c5ccc(O)c4O[C@@H]2/C(=N/N=C2\CC[C@@]4(O)C6Cc7ccc(O)c8c7[C@@]4(CCN6CC=C)[C@@H]2O8)CC[C@@]3(O)C1C5	none (no result: AmpC inh no detg, Sm TGR block, AmpC detergent)
O=c1[nH]c(CSc2nnc3ccccn23)nc2ccccc12	none
Cc1ccc(C(=O)CCS(=O)(=O)c2ccc(Cl)cc2)cc1	Sm TGR block 0.355µM
CC(C)c1onc(C(=O)NCCc2ccccc2)c1[N+](=O)[O-]	Sm TGR block 44.7µM
CC1(C)S[C@@H]2[C@H](NC(=O)[C@H](N)c3ccccc3)C(=O)N2[C@H]1C(=O)O	FBPA Giardia inh inconclusive, AmpC inh no detg 13µM!, AmpC detergent 45µM
Cc1cccn2c(=O)c3cc(C(=O)NC4CCCCCC4)sc3nc12	Sm TGR block 35.5µM
CCCCNC(=O)CN1CCN(c2ncc(NC(=O)c3ccc(Cl)cc3)cc2C(=O)O)CC1	none (no result: FBPA Giardia inh, AmpC inh no detg)
NC(=O)CSC1=N/C(=C\c2ccco2)C(=O)N1c1ccc(OC(F)F)cc1	Sm TGR block 45µM, AmpC detergent inconclusive

Screening data (PubChem BioAssay)
